In all, about 2,400 compounds went through this assay and about 580 (24%) were called active. These entries were drawn from the full list. Unmarked numbers belong to inactive results.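 How the source made its calls: active means activity change at or above the mean plus 3 SD of buffer wells without dofetilide, per plate; inactive means the rest.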
target: Potassium voltage-gated channel subfamily KQT member 2 (Rattus norvegicus) (UniProt O88943); assay: KCNQ2 potentiation in CHO cells – cell-based, FluxOR thallium flux, counter-screen for hERG block protector project, confirmation (AID 1942); details: FluxOR thallium flux fluorescence, at 10 µM, active compounds read high;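 further: normalized value minus buffer-control mean plus three SD of buffer wells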
Sequence (O88943 whole entry, looked up): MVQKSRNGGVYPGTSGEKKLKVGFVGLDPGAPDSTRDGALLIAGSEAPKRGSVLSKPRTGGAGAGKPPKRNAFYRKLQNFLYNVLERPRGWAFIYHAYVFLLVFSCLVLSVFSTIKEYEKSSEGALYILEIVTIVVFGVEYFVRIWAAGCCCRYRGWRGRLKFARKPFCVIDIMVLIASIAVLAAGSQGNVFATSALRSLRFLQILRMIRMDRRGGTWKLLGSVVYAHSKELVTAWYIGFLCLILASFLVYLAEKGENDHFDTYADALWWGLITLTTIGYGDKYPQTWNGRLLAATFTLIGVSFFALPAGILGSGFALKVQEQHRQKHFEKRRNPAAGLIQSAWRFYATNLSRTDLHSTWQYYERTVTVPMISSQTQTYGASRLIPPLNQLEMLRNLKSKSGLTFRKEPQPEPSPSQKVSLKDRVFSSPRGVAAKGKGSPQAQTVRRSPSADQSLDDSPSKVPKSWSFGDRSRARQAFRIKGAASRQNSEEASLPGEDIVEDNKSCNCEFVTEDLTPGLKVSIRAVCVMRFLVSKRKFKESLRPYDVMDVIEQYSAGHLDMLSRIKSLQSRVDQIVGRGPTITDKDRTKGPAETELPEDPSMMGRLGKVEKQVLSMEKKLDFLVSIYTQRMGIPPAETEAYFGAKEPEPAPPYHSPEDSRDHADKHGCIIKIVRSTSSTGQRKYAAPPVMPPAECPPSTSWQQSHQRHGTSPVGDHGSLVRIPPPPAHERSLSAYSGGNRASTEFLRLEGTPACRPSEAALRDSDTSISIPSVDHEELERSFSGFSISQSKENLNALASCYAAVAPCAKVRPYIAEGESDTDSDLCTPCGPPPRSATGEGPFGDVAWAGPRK

| SMILES | activity change, less the hit threshold |
| --- | --- |
| O=C(NCC1CCS(=O)(=O)C1)Oc1ccccc1 (configuration not stated) | -12.4% |
| CCOC(=O)c1nnn(CC(=O)Nc2cccc(F)c2)c1C(=O)OCC | -9.5% |
| O=C(Nc1ccc(NC(=O)C2CC2)nc1)c1cccs1 | -16.2% |
| CC(C)(C)NC(=O)C(=O)NNC(=O)c1cccc(Br)c1 | 16.4% (active) |
| CCc1ccc(/C=C/C(=O)C2C(=O)c3ccccc3C2=O)cc1 | 37.2% (active) |
| COC(=O)c1cccc(/C=N/NC(N)=S)c1O | -2.4% |
| c1ccc(SSc2ccccn2)nc1 | -14% |
| COc1ccc(CNC(=O)C2CCCN2)cc1OC (configuration not stated) | -26.1% |
| COCCCN1C(=O)C(=O)/C(=C(/O)c2ccc(S(=O)(=O)N3CCOCC3)cc2)C1c1ccc(F)cc1 (configuration not stated) | -9.9% |
| O=C(COC(=O)c1cc[n+]([O-])cc1)Nc1cc([N+](=O)[O-])ccc1Cl | -11.7% |
| CCCCCCC1CCC(C(=O)N2CCOCC2)CC1 (configuration not stated) | 5.9% (active) |
| CCN(CC)c1ccc(NC(=S)NC(=O)c2cccs2)cc1 | -9.5% |
| O=C(NCCOC(=O)c1ccc([N+](=O)[O-])cc1)c1cccnc1 | -12.2% |
| COc1cc(NC(=O)c2cc(-c3cccnc3)nc3ccc(C)cc23)c(OC)cc1Cl | -13.9% |
| CCOC(=O)/C(C)=N/NC(=O)c1ccc([N+](=O)[O-])cc1 | 16.8% (active) |
| COc1cc(Br)cc(/C=N/NC(=O)Cc2ccccc2)c1O | -9.1% |
| Cc1ccc(CNC(=O)c2ccc(CNc3c(N4CCCC4)c(=O)c3=O)cc2)cc1 | -23.6% |
| COC(=O)C1=NN(C(=O)c2cccc(Br)c2)C(O)(c2ccc(Cl)cc2)C1 (configuration not stated) | 134% (active) |
| CCOC(=O)C(=CNc1cc(C)nn1C(C)(C)C)C(=O)OCC | -8.9% |
| COc1ccc(-c2cc(C(=O)N3CCCC3)no2)cc1OC | 2.6% (active) |
| CCOC(=O)N1CCN(C(=O)c2ccc(CN(c3ccc(C)c(C)c3)S(C)(=O)=O)cc2)CC1 | -15.6% |

| SMILES | activity change, less the hit threshold |
| --- | --- |
| O=C(N/N=C/c1ccccn1)c1cc(-c2ccc(Br)cc2)nc2ccccc12 | -26.1% |
| Cc1ccc(OCCC(=O)OC(C)C(=O)NC2CC2)cc1 (configuration not stated) | -9% |
| Cc1ccccc1C(=O)NNC(=O)c1cccc([N+](=O)[O-])c1 | -19.8% |
| N=c1c2cn[nH]c2nc(SCC(=O)c2ccc(Br)cc2)n1-c1ccc(Br)cc1 | -23.7% |
| O=C(NCC(c1cccs1)N1CCOCC1)c1cc(S(=O)(=O)N2CCOCC2)ccc1F (configuration not stated) | -15.4% |
| COc1ccc(NC(=O)C2CCN(S(=O)(=O)c3cn(C)nc3C)CC2)cc1 | -13.2% |
| CCOC(=O)c1c(-c2ccc(C)o2)csc1NC(=S)NC(=O)N(C)C | 24.3% (active) |
| CCc1cc(=O)[nH]c(SCc2ccc(C)cc2)n1 | -15.8% |
| Oc1c(N=NC(=S)Nc2ccccc2F)c2ccccc2n1Cc1ccccc1Cl | -10% |
| CC1=NN(c2ccccc2)C(=O)C1C(=O)c1ccc(Cl)cc1 (configuration not stated) | -0.6% |
| O=C(O)CN1C(=O)C(=O)N(Cc2ccc(C(F)(F)F)cc2)C1=O | -4.3% |
| CC(C)c1nc2sc3c(=S)nc[nH]c3c2c2c1CCC2 | 14.2% (active) |
| O=C(O)c1ccc(N=NNc2cccc([N+](=O)[O-])c2)cc1 | 2.2% (active) |
| N#Cc1c(N)c(C(=O)c2ccccc2)n2ccccc12 | -16.1% |
| S=c1[nH]c2ccccc2n2cccc12 | -14.5% |
| O=C(NCc1ccccc1)C(=O)Nc1nc(C23CC4CC(CC(C4)C2)C3)cs1 | -21.1% |
| Cc1cc(C(=O)NNC2CC(=O)N(c3ccc4ccccc4c3)C2=O)c(C)o1 (configuration not stated) | -17.4% |
| COc1cccc2sc(Nc3nnc(-c4ccc(F)cc4)o3)nc12 | 45.4% (active) |
| Cc1nc(-c2ccccc2)cn(O)c1=O | -1% |
| C=CCn1c(O)c(N=NC(=S)Nc2ccccc2F)c2cc(S(=O)(=O)N3CCOCC3)ccc21 | -16.8% |
| CCCCCCc1cc2cc(-c3nnc(-c4ccccc4)o3)c(=O)oc2cc1O | -23.8% |

| SMILES | activity change, less the hit threshold |
| --- | --- |
| CCN1CCN(CC(=O)c2ccc(OC)cc2)CC1 | -18.4% |
| CCN(CC)C(=S)NC(=O)c1ccc(F)cc1 | -10.2% |
| O=c1c(O)c(-c2cccs2)oc2ccc(Cl)cc12 | 111% (active) |
| Cc1ccc(F)cc1CNC(=O)C1CCC(=O)N(C2CC2)C1 (configuration not stated) | -13.7% |
| CC(C)CCn1c(=S)[nH]c2ncccc2c1=O | -3.7% |
| Oc1ccc(N=Nc2ccc3c(c2)OCCO3)c2ncccc12 | -11.2% |
| c1ccc(Oc2cccc(OCCn3cncn3)c2)cc1 | -14.9% |
| CCC(c1nnc(SCC(=O)NCCc2ccc(Cl)cc2Cl)o1)N(C)C (configuration not stated) | -31.5% |
| CCOC(=O)C(=CNc1cccc(C)n1)C(=O)OCC | -11.8% |
| CC(C)Cn1c(=S)[nH]c2cc(Cl)ccc21 | 6.5% (active) |
| CC(=O)Oc1c(-c2ccco2)oc2ccccc2c1=O | 6.8% (active) |
| S=c1[nH]c(-c2ccccc2)cs1 | 61.9% (active) |
| CC(Oc1ccccc1F)C(=O)NC1CCS(=O)(=O)C1 (configuration not stated) | -17.8% |
| Cc1cccc(NC(=O)C(=O)NNC(=O)c2ccc(C(C)(C)C)cc2)c1 | 110% (active) |
| C/C(=N\NC(=O)COc1ccc(C)cc1C(C)C)c1ccc(-n2ccnc2)cc1 | -22.3% |
| Nc1nonc1-n1nnc(C(=O)N/N=C/c2ccccn2)c1-c1ccccc1 | -18.1% |
| O=c1c2cc(Br)ccc2nc(-c2cccc(C(F)(F)F)c2)n1O | 126% (active) |
| Cc1ccc(C(=O)N/N=C(/CC(=O)c2cccs2)C(F)(F)F)cc1 | 5.2% (active) |
| CN(C(=O)c1ccc(Cl)c(S(=O)(=O)N2CCOCC2)c1)c1ccccc1C(=O)O | -1.7% |
| O=C(N/N=C/c1cc([N+](=O)[O-])ccc1O)c1ccc(COc2ccc3c(c2)CCC3)o1 | -47.5% |

Reference: PubChem BioAssay AID1942 (Johns Hopkins Ion Channel Center, 2009)
